Test results published in PubChem BioAssay AID1159580 (chemical genetic matrix, 2015).
Where “and” joins values, the source holds several entries; their conditions need not be identical. Identical values can stand only once. The whole screen tested about 5,500 compounds, of which about 2,000 (36%) were called active. Not shown: some 18% with an inconclusive outcome. No stated cut-off is given here; in the data, active means normalized growth mostly below about 0.91 (no sharp cut-off); inconclusive means no clear call, values can overlap the other calls; inactive means mostly above about 0.92. This is one part of the list.

Experiment: chemical genetic growth profiling, strain panel (AID 1159580);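 further: tested at 20 µM; growth read once vehicle control cultures reached saturation at 30 °C; 1 = growth at the plate median or of vehicle wells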
Settings: growth OD

Measured: normalized growth

CC(=O)O[C@@H]1CC[C@@]2(C)C(C[C@@H](OC(C)=O)[C@@]3(C)C4=CC(=O)O[C@@H](c5ccoc5)[C@]4(C)CCC23)C1(C)C (stereo partly drawn)
inactive: S. cerevisiae deletion strains, locus YBR021W, strain FUR4, stronger effect = lower value 1.01 | S. cerevisiae deletion strains, locus YBR229C, strain ROT2, stronger effect = lower value 1.01 | S. cerevisiae deletion strains, locus YCL029C, strain bik1, stronger effect = lower value 0.99 | S. cerevisiae deletion strains, locus YDL035C, strain GPR1, stronger effect = lower value 1.03 | S. cerevisiae deletion strains, locus YDL074C, strain BRE1, stronger effect = lower value 1 | S. cerevisiae deletion strains, locus YDL101C, strain DUN1, stronger effect = lower value 1.01 | S. cerevisiae deletion strains, locus YDL134C, strain PPH21, stronger effect = lower value 1.01 | S. cerevisiae deletion strains, locus YDL185W, strain tfp1, stronger effect = lower value 0.996 | S. cerevisiae deletion strains, locus YDL192W, strain arf1, stronger effect = lower value 1 | S. cerevisiae deletion strains, locus YDR101C, strain arx1, stronger effect = lower value 1 | S. cerevisiae deletion strains, locus YDR162C, strain NBP2, stronger effect = lower value 1.02 | S. cerevisiae deletion strains, locus YDR318W, strain mcm21, stronger effect = lower value 1 | S. cerevisiae deletion strains, locus YDR388W, stronger effect = lower value 1 | S. cerevisiae deletion strains, locus YDR502C, strain sam2, stronger effect = lower value 0.983 | S. cerevisiae deletion strains, locus YEL061C, strain CIN8, stronger effect = lower value 1.02 | S. cerevisiae deletion strains, locus YER110C, stronger effect = lower value 1 | S. cerevisiae deletion strains, locus YER155C, strain BEM2, stronger effect = lower value 1.02 | S. cerevisiae deletion strains, locus YER167W, strain BCK2, stronger effect = lower value 1.02 | S. cerevisiae deletion strains, locus YGL078C, strain dbp3, stronger effect = lower value 0.994 | S. cerevisiae deletion strains, locus YGL086W, strain mad1, stronger effect = lower value 1.02 | S. cerevisiae deletion strains, locus YGL248W, strain PDE1, stronger effect = lower value 0.999 | S. cerevisiae deletion strains, locus YGR135W, strain pre9, stronger effect = lower value 0.973 | S. cerevisiae deletion strains, locus YGR252W, strain gcn5, stronger effect = lower value 0.918 | S. cerevisiae deletion strains, locus YHR030C, strain SLT2, stronger effect = lower value 0.962 | S. cerevisiae deletion strains, locus YHR079C, strain IRE1 (second series), stronger effect = lower value 1 | S. cerevisiae deletion strains, locus YHR079C, strain IRE1, stronger effect = lower value 0.998 | S. cerevisiae deletion strains, locus YHR094C, strain hxt1, stronger effect = lower value 0.998 | S. cerevisiae deletion strains, locus YHR129C, strain ARP1, stronger effect = lower value 1.02 | S. cerevisiae deletion strains, locus YHR200W, strain rpn10, stronger effect = lower value 0.976 | S. cerevisiae deletion strains, locus YIL066C, strain RNR3, stronger effect = lower value 1.03 | S. cerevisiae deletion strains, locus YIL073C, strain SPO22, stronger effect = lower value 0.996 | S. cerevisiae deletion strains, locus YIL125W, strain kgd1, stronger effect = lower value 1 | S. cerevisiae deletion strains, locus YIR030C, strain dcg1, stronger effect = lower value 1 | S. cerevisiae deletion strains, locus YJL095W, strain BCK1, stronger effect = lower value 0.986 and 0.998 | S. cerevisiae deletion strains, locus YJL134W, strain LCB3, stronger effect = lower value 1.02 | S. cerevisiae deletion strains, locus YJL168C, strain set2, stronger effect = lower value 1 | S. cerevisiae deletion strains, locus YJL187C, strain SWE1 (second series), stronger effect = lower value 1 | S. cerevisiae deletion strains, locus YJR066W, strain TOR1, stronger effect = lower value 0.918 | S. cerevisiae deletion strains, locus YKL009W, strain mrt4, stronger effect = lower value 1.05 | S. cerevisiae deletion strains, locus YKL068W, stronger effect = lower value 1 | S. cerevisiae deletion strains, locus YKL085W, strain MDH1 (second series), stronger effect = lower value 1.03 | S. cerevisiae deletion strains, locus YKL085W, strain MDH1, stronger effect = lower value 1.03 | S. cerevisiae deletion strains, locus YKL190W, strain CNB1, stronger effect = lower value 1.02 | S. cerevisiae deletion strains, locus YKR001C, strain vps1, stronger effect = lower value 0.998 | S. cerevisiae deletion strains, locus YLR039C, strain RIC1, stronger effect = lower value 1.04 | S. cerevisiae deletion strains, locus YLR058C, strain SHM2, stronger effect = lower value 1.01 | S. cerevisiae deletion strains, locus YLR102C, strain apc9, stronger effect = lower value 0.998 | S. cerevisiae deletion strains, locus YLR113W, strain HOG1, stronger effect = lower value 0.981 | S. cerevisiae deletion strains, locus YLR268W, strain sec22, stronger effect = lower value 0.99 | S. cerevisiae deletion strains, locus YLR371W, strain rom2, stronger effect = lower value 1.01 | S. cerevisiae deletion strains, locus YLR418C, strain cdc73, stronger effect = lower value 0.909 | S. cerevisiae deletion strains, locus YML016C, strain PPZ1, stronger effect = lower value 1.02 | S. cerevisiae deletion strains, locus YML032C, strain rad52, stronger effect = lower value 1 | S. cerevisiae deletion strains, locus YML124C, strain tub3, stronger effect = lower value 0.999 | S. cerevisiae deletion strains, locus YMR078C, strain ctf18, stronger effect = lower value 1.01 | S. cerevisiae deletion strains, locus YMR223W, strain ubp8, stronger effect = lower value 0.988 | S. cerevisiae deletion strains, locus YMR307W, strain GAS1, stronger effect = lower value 0.953 | S. cerevisiae deletion strains, locus YNL067W, strain RPL9B, stronger effect = lower value 1 | S. cerevisiae deletion strains, locus YNL183C, strain NPR1, stronger effect = lower value 0.931 | S. cerevisiae deletion strains, locus YNL233W, strain BNI4, stronger effect = lower value 0.993 | S. cerevisiae deletion strains, locus YNL250W, strain rad50, stronger effect = lower value 0.992 | S. cerevisiae deletion strains, locus YNL271C, strain bni1, stronger effect = lower value 1 | S. cerevisiae deletion strains, locus YNL298W, strain CLA4, stronger effect = lower value 0.989 | S. cerevisiae deletion strains, locus YNL307C, strain MCK1, stronger effect = lower value 0.993 | S. cerevisiae deletion strains, locus YNR052C, strain pop2, stronger effect = lower value 0.993 | S. cerevisiae deletion strains, locus YOL006C, strain TOP1, stronger effect = lower value 0.986 | S. cerevisiae deletion strains, locus YOL012C, strain htz1 0.707 | S. cerevisiae deletion strains, locus YOL147C, strain pex11, stronger effect = lower value 1 | S. cerevisiae deletion strains, locus YOR061W, strain CKA2, stronger effect = lower value 1.02 | S. cerevisiae deletion strains, locus YOR069W, strain VPS5, stronger effect = lower value 1.02 | S. cerevisiae deletion strains, locus YOR136W, strain idh2, stronger effect = lower value 0.996 | S. cerevisiae deletion strains, locus YOR144C, strain elg1, stronger effect = lower value 1.01 | S. cerevisiae deletion strains, locus YOR184W, strain ser1, stronger effect = lower value 1.01 | S. cerevisiae deletion strains, locus YOR231W, strain MKK1, stronger effect = lower value 0.999 | S. cerevisiae deletion strains, locus YOR316C, strain cot1, stronger effect = lower value 0.999 | S. cerevisiae deletion strains, locus YPL055C, strain LGE1, stronger effect = lower value 0.997 | S. cerevisiae deletion strains, locus YPL256C, strain CLN2, stronger effect = lower value 0.973 | S. cerevisiae deletion strains, locus YPR119W, strain clb2, stronger effect = lower value 1 | S. cerevisiae deletion strains, locus YPR141C, strain kar3, stronger effect = lower value 0.993 | S. cerevisiae deletion strains, locus YPR163C, strain tif3, stronger effect = lower value 0.988 | S. cerevisiae deletion strains, locus YPR167C, strain met16, stronger effect = lower value 0.995 | S. cerevisiae deletion strains, strain wtn01, stronger effect = lower value 0.986 | S. cerevisiae strains, strain wild type, stronger effect = lower value 1.02
